# High-throughput results: PubChem, National Center for Advancing Translational Sciences (NCATS)
# MCF10A rerep: DNA re-replication induction in MCF 10a cells | MCF 10A DNA re-replication, Hoechst nuclear intensity, 48 h | Potency, µM (highest dose often 46.1 µM), hits mostly activators | hit rate 2.9% among 350,000; note: nearly all actives have a fitted effect of over 50% in size
# SW480 rerep: induces DNA re-replication in SW480 colon adenocarcinoma cells | SW480 DNA re-replication, Hoechst DNA content imaging, 48 h | Potency, µM (doses to about 46.1 µM), most hits filed as activators | hit rate 1.8% among 340,000 | AID 624297; note: nearly all actives have a fitted effect of over 55% in size
#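 Treated cells incubate 48 hr (37 C, 5% CO2), are stained 40 min with Hoechst, and nuclear fluorescence is enumerated; a rise in nuclei with high DNA signal marks re-replication.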
# KB-3-1 tox: kills parental KB-3-1 adenocarcinoma cells; KB-3-1 viability, CellTiter-Glo ATP luminescence, 72 h; Potency, µM (highest dose often 46.1 µM), usual class: cytotoxic; hit rate 1.4% among 400,000; AID 1347075; note: nearly all actives have a fitted effect of over 60% in size
#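 Parental KB-3-1 viability, qHTS format: 72 h compound exposure, 37 °C; CellTiter-Glo; media-only wells and DMSO plates as controls; concentration-effect fits on corrected data.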
# KB-V1 MDR tox: KB-V1 MDR subline cytotoxicity | KB-V1 MDR cells viability, CellTiter-Glo, 72 h | Potency, µM (series often up to 46.1 µM), hits mostly cytotoxic | hit rate 3.4% among 400,000 | AID 1347076; note: nearly all actives have a fitted effect of over 60% in size
#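 Readout: CellTiter-Glo luminescence, 10 min after addition. Cells: KB-V1 MDR subline, 72 h at 37 degrees C with compound. Analysis: corrected, normalized data fitted to concentration-effect curves.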
# HT1080 IDH1KD tx: kills HT-1080 cells with IDH1 knockdown. HT-1080 IDH1 knockdown viability, ATP luminescence, 48 h. Potency, µM (highest dose often 46.1 µM), most hits filed as cytotoxic. hit rate 2% among 360,000. AID 686971
#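 Assay cells: HT-1080 with IDH1 knockdown, 750 per well, RPMI/5% FBS. Exposure: 48 h at 37 °C following 2 h pre-incubation. Read: CellTiter-Glo luminescence; fitted concentration-response, curve class assigned.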
# HT1080NT lethal: kills 2HG-producing HT-1080-NT fibrosarcoma cells; AID 686970; HT-1080-NT fibrosarcoma viability, CellTiter-Glo ATP luminescence, 48 h; Potency, µM (doses to about 46.1 µM), hits mostly cytotoxic; hit rate 1.6% among 360,000;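 note: NT is the 2HG producing partner of a matched IDH1 knockdown line; nearly all actives have a fitted effect of over 55% in size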
#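 HT-1080-NT; 750 cells/well; 5% FBS RPMI; 48 h compound, 37 degrees C; CellTiter-Glo luminescence; curve fitting and curve-class assignment.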
# Hits are given with their value; - = inactive; ? = inconclusive; . = not tested or not shown. The list is not random: actives were taken first. Their share in the collection is about 8%. Calls come from the whole dose curve; as a rule, active = well fitted curve in the direction sought with a large enough effect; inconclusive = small, poorly fitted or top-dose-only effect, or another doubt; inactive = no such curve, though single readings can be large; an effect the other way counts as inactive or inconclusive.
SMILES,MCF10A rerep,SW480 rerep,KB-3-1 tox,KB-V1 MDR tox,HT1080 IDH1KD tx,HT1080NT lethal
FC(F)(F)c1cccc(NC(=S)NC2CCCC2)c1,?,-,18µM,?,-,-
CN(C)c1cc[n+](CC(=O)Nc2c(Cl)cc(Cl)cc2Cl)cc1,-,-,8.2µM,-,-,-
CC1(C(=O)NS(=O)(=O)c2ccc(F)cc2F)CCN1C(=O)C1(c2ccc(Cl)cc2)CCC1 (stereo not given),.,.,?,?,-,-
CCN1CCN(C(=O)c2ccc(-c3nc4ccccc4s3)s2)CC1,?,-,-,-,-,-
Cc1cc(C)cc(NC(=O)Cn2nnc(C(=O)NCc3ccccc3Cl)c2N)c1,-,-,-,-,?,?
CCCCSc1nc(SCC(=O)NCc2ccco2)c2c3c(sc2n1)COC(C)(CC)C3 (stereo not given),-,-,-,-,-,-
COc1ccc(-c2cnnn2-c2ccc(NC(=O)c3c(F)cccc3F)cc2)cc1,.,.,-,-,.,.
O=C(N/N=C/c1ccccn1)c1cc(-c2cccc3ccccc23)n[nH]1,?,-,-,-,-,-
Oc1ccccc1Nc1nc(NCc2ccccc2)c2ccccc2n1,16µM,-,23µM,21µM,?,?
Nc1c(C(=O)C2CC2)sc2nc3c(cc12)CCC3,14.6µM,?,-,-,-,-
COc1ccc(CCNC(=O)c2cc(S(=O)(=O)N3CCCCC3)ccc2Cl)cc1,?,18.4µM,-,-,-,-
Cc1ccc2c(c1)nnn2C1CCN(S(=O)(=O)c2ccc(C(=O)N(C)C)cc2)CC1,-,-,?,9.2µM,-,-
CCOC(=O)Cc1ccc(NS(=O)(=O)c2ccc(SC)cc2)cc1,-,-,-,-,-,-
N#C/C(=C\C=C\c1ccccc1[N+](=O)[O-])C(=O)NCc1ccccc1,3.66µM,20.6µM,16.4µM,?,?,-
Cc1ccc(NC2=CC(=O)CC(c3ccccc3)C2)cc1 (stereo not given),8.2µM,21µM,?,?,2.9µM,2.9µM
Cc1sc(NC(=O)/C=C/C(=O)O)c(C(N)=O)c1-c1ccc(C(C)(C)C)cc1,21µM,?,-,-,21µM,?
COCCCNC(=S)N1CCCN(c2nc3c(C)c(C)ccc3cc2C#N)CC1,-,-,-,-,-,-
N=c1sccn1CC(=O)Nc1cc(Cl)ccc1Oc1ccccc1,?,-,-,?,?,16.4µM
O=C(c1c(F)cccc1F)N(Cc1ccccn1)C1CCCC1,-,-,-,20.6µM,?,-
Cc1cccc(NS(=O)(=O)c2ccc(-c3cnc(C4CC4)o3)cc2)c1C,?,?,0.18µM,?,?,?
N#Cc1nc(-c2cccc3ccccc23)oc1N1CCCCC1,-,?,-,-,-,-
COc1ccc(-c2cc(C(F)(F)F)nc(N3CCOCC3)n2)cc1OC,?,-,-,?,-,-
COc1ccc(/C=C2\NC(=O)C(C=NCc3ccccc3)=C2O)cc1,-,-,-,-,-,-
CCN(C(=O)Cn1cc(S(=O)(=O)Cc2ccccc2Cl)c2ccccc21)c1ccccc1,.,.,-,?,.,.
Cc1ccnc(NC(=O)c2cccc(OC(F)F)c2)n1,-,-,-,-,-,-
SMILES,MCF10A rerep,SW480 rerep,KB-3-1 tox,KB-V1 MDR tox,HT1080 IDH1KD tx,HT1080NT lethal
Cc1ccc(C)c(OCC(O)CN2CCc3ccccc3C2)c1C (stereo not given),-,?,-,-,9.2µM,?
CCOC(=O)c1[nH]c(C)c(C(=O)c2ccc(C)cc2)c1C,1.5µM,5.2µM,-,1.5µM,1.3µM,1.8µM
Cc1ccc(-c2ccccc2NC(=O)CS(=O)CC(=O)Nc2ccc(C)c(Cl)c2)o1 (stereo not given),26µM,?,-,-,23µM,-
COc1ccccc1NC(=O)CN1CCN(Cc2ccccc2)CC1,-,-,-,10µM,-,-
COc1ccc(Sc2ccccc2CN(C)C)cc1OC,-,-,-,-,-,-
CCCCOc1ccc(/C(O)=C(\C#N)c2nc3ccccc3[nH]2)cc1,-,-,-,-,-,-
Cc1ccccc1CN(C)CC(=O)Nc1ccccc1-c1ccccc1,15µM,-,-,?,-,-
O=Cc1ccc(N2CCOCC2)cc1,.,.,-,-,.,.
O=C(CN1C2CCCC1CC(NC(=O)c1ccccc1)C2)Nc1nccs1 (stereo not given),-,-,-,2.31µM,-,-
CCCCN(C)C(=O)CN1C(=O)CCn2nc(-c3cn(C)c4ccccc34)cc21,.,.,-,-,.,.
Cc1cccc(N2CCN(C(=S)Nc3ccc4nc(N5CCN(C)CC5)cc(C)c4c3)CC2)c1C,-,-,?,?,-,-
CCOc1ccc(-n2c(SCC(=O)N3CCOCC3)nc3c([nH]c4ccccc43)c2=O)cc1,.,.,-,?,.,.
COc1ccc2[nH]c(=O)c(CNc3cc(C)ccc3C)cc2c1,-,?,-,-,-,?
Cc1cccc(Cn2c(COc3ccccc3)nc3ccccc32)c1,.,.,-,?,.,.
CCOc1ccc2c(c1)c(=O)c(S(=O)(=O)c1ccc(Cl)cc1)cn2Cc1ccccc1C,.,.,-,-,.,.
CCOc1ccccc1NC(=O)C1CCCCN1S(=O)(=O)c1ccccc1 (stereo not given),-,-,?,8.2µM,-,-
O=C(c1ccccc1)c1ccc(N2CCOCC2)cc1,-,-,-,-,-,-
COc1ccc(NS(=O)(=O)c2ccc(SC)cc2)c(OC)c1,-,-,-,18.4µM,-,-
Cc1ccc(C(=O)NC(C(=O)NC2CCCC2)c2ccccc2)cc1 (stereo not given),-,-,-,-,-,-
Cc1ccc(C)c(OCC(=O)O/N=C(\N)c2cccnc2)c1,-,-,-,-,-,-
OCC[C@@H]1C[C@@H](O)[C@H](O)[C@]2(Cc3ccccc3O2)O1,-,-,-,-,-,-
O=C(c1ccco1)N1CCCN(C(=O)c2ccco2)CC1,-,-,-,-,-,-
COc1ccc(OCCN2CCC(C(=O)NC(c3ccccc3)c3ccc4ccccc4n3)CC2)cc1 (stereo not given),.,.,?,-,?,?
O=C(CCCCCn1c(=S)[nH]c2ccc(N3CCOCC3)cc2c1=O)NCc1ccccc1Cl,18µM,?,-,-,-,-
COc1ccc(-c2cc(C(F)(F)F)n3nc(C(=O)Nc4cccc(C(F)(F)F)c4)c(Br)c3n2)cc1,.,.,-,?,.,.
O=C(c1ccc([N+](=O)[O-])c(CS(=O)(=O)c2ccc(Cl)cc2)c1)N1CCCCC1,-,-,-,-,-,-
CCN(c1ccccc1)S(=O)(=O)c1ccc(C(=O)NC2CCN(Cc3ccccc3)CC2)cc1,?,?,16.4µM,?,?,-
CC(C)[C@@H](C(=O)N1CCCC1)N1C(=O)N2CCc3c([nH]c4ccccc34)[C@@]2(C)C1=O,-,-,-,-,-,-
COc1ccc(NS(=O)(=O)c2cc(C)ccc2C)cc1,?,?,7.3µM,-,?,-
Cc1cc(C(=O)N2CCN(c3ccccc3)CC2)c(C)o1,-,-,-,?,?,-
